# Bioassay records from PubChem.
# Pol beta inh = qHTS Assay for Inhibitors of DNA Polymerase Beta; P06746; Pol beta primer extension/strand displacement, fluorescence kinetic; Potency, µM (doses to about 114 µM), hits mostly inhibitors; 1.3% of 340,000 active
#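 Human Pol beta at 10 nM; strand-displacement substrate 50 nM final. Compound exposure 15 min at room temperature before start, reaction 10 min at room temperature.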
# TDP1 inh = qHTS Assay for Inhibitors of Tyrosyl-DNA Phosphodiesterase (TDP1). Tyrosyl-DNA phosphodiesterase 1 (Homo sapiens), Q9NUW8. recombinant TDP1, AlphaScreen DNA substrate cleavage. Potency, µM (series often up to 130 µM), actives largely listed as inhibitors. 0.28% of 350,000 active. AID 485290, 2010; also: nearly all actives have a fitted effect of over 40% in size
#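 AlphaScreen read-out: signal falls as enzyme removes the 3' tyrosine-FITC from a 5'-biotinylated DNA oligo (15 nM, 5 min, RT). Enzyme was E. coli-made recombinant Tdp1 at 1 nM, exposed to compound for 15 min beforehand; beads 10 ug/ml, 10 min.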
# Pol kappa inh-1 = qHTS for Inhibitors of Polymerase Kappa | DNA polymerase kappa (Homo sapiens), Q9UBT6 | purified Pol kappa, fluorescent DNA synthesis assay, 10 min | Potency, µM (series often up to 107 µM), usual class: inhibitors | 0.53% of 400,000 active
# Target sequence (Q9UBT6 whole entry, looked up): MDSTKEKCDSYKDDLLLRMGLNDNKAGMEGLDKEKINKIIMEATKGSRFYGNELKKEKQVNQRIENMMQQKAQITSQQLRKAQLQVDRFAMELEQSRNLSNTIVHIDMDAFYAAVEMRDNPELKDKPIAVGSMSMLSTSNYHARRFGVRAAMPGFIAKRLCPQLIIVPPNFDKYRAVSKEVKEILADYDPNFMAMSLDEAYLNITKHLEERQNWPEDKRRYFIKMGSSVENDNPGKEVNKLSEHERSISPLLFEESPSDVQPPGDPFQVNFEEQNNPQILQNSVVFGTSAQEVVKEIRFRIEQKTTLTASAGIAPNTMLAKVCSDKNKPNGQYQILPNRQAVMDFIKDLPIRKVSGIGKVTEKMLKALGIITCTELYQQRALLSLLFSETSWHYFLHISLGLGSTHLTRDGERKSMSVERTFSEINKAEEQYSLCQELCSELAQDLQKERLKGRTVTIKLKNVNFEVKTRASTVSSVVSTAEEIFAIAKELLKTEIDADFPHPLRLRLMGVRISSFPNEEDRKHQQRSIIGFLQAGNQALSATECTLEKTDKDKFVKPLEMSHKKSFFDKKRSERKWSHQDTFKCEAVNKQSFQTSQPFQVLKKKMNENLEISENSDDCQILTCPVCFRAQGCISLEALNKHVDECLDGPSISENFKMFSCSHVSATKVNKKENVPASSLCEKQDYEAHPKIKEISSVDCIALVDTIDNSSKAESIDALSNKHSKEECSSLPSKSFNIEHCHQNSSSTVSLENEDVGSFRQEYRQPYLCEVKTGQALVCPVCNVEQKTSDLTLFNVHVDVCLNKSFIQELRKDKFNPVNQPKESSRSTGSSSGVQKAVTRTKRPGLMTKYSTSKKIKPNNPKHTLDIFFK
#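 Kinetic fluorescence readout at 0 and 10 min followed reaction start with substrate at 50 nM final. Beforehand, enzyme (10 nM Pol kappa) stood 15 min with compound at room temperature; buffer-only wells were negative controls.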
# POLI inh = qHTS for Inhibitors of Polymerase Iota. 1% of 390,000 active. AID 588590, 2011. Pol iota fluorescent replication assay, 10 min. DNA polymerase iota (Homo sapiens), Q9UNA4. Potency, µM (top dose mostly 115 µM), most hits filed as inhibitors
#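 Pol iota at 10 nM preincubated 15 min with compounds at room temperature; reaction started with fluorescent substrate, 50 nM final. Fluorescence read kinetically at 0 and 10 min; buffer-only wells as negative control.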
# Pol eta inh-1 = qHTS for Inhibitors of Polymerase Eta. DNA polymerase eta (Homo sapiens), Q9Y253. recombinant Pol eta, fluorescent DNA replication assay. Potency, µM (series often up to 114 µM), most hits filed as inhibitors. 1.2% of 390,000 active. AID 588591, 2011
#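 Fluorescent replication assay: 50 nM final substrate added after a 15 min room-temperature compound preincubation with 10 nM enzyme. Signal taken at 0 min and again at 10 min.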
# GALK confirm = Confirmation Assay for Inhibitors of Human Galactokinase (GALK); shares compounds with Pol eta inh-1; Potency, µM (titrated, usually from 115 µM), most hits filed as inhibitors; purified GALK, Kinase-Glo ATP depletion luminescence; 70% of 150 active
# Redox cycling = Confirmatory Assay for Inhibitors of Human Galactokinase (GALK): Phenol-HRP redox assay counterscreen; shares compounds with Pol eta inh-1; Phenol red-HRP H2O2 redox cycling, absorbance 600 nm; Potency, µM (top dose mostly 115 µM), usual class: inhibitors; 40% of 150 active
# HEK293 tox = Secondary Assay for Inhibitors of Human Galactokinase (GALK): HEK-293 Cell Viability Assay; shares compounds with Pol eta inh-1; HEK-293 viability, ATP luminescence (CellTiter-Glo), 24/48 h; Potency, µM (doses to about 46.1 µM), usual class: inhibitors; 10% of 170 active
# Pol kappa inh-2 = qHTS for Inhibitors of Polymerase Kappa: Confirmatory Assay for Cherry-picked Compounds | shares compounds with Pol eta inh-1 | purified Pol-kappa, fluorescent strand-displacement substrate | Potency, µM, hits mostly inhibitors | 76% of 920 active
# Pol eta inh-2 = qHTS for Inhibitors of Polymerase Eta: Confirmatory Assay for Cherry-picked Compounds | 64% of 2,600 active | AID 720502, 2013 | Pol eta primer extension, TAMRA/BHQ fluorescence, 10 min | shares compounds with Pol eta inh-1 | Potency, µM, usual class: inhibitors
# Hits are given with their value; – = inactive; ? = inconclusive; · = no result given; [ ] = dose if it differs, or a comment. A selection: hits, their analogues and other compounds. The true share with any hit is near 2.4%. Calls follow the shape of the dose curve; as a rule, active = well fitted curve in the direction sought with a large enough effect; inconclusive = small, poorly fitted or top-dose-only effect, or another doubt; inactive = no such curve, though single readings can be large; an effect the other way counts as inactive or inconclusive.
SMILES,Pol beta inh,TDP1 inh,Pol kappa inh-1,POLI inh,Pol eta inh-1,Pol eta inh-2,others
CCc1ccc(OCC(=O)N/N=C\c2ccco2)c([N+](=O)[O-])c1,?,–,79µM,20µM,?,?,
CCCCC1(C)OC(=O)C(=Cc2ccc(-c3ccc(Cl)c(C(=O)O)c3)o2)C(=O)O1 (stereo not drawn),15.8µM,·,?,?,20µM,26.9,
COc1ccc(-n2nnc3c(=O)n(CC(=O)N4CCC(C)CC4)cnc32)cc1,–,–,–,–,–,·,GALK confirm=–;Redox cycling=–;HEK293 tox=–
CC(=O)Nc1ccc(Nc2nc(Nc3ccc(Cl)cc3)nc(N3CCOCC3)n2)cc1,·,–,–,?,·,·,
Cc1ccc2c(c1)NC(=O)c1cc([N+](=O)[O-])ccc1O2,–,–,–,–,–,·,
Cc1[nH]c(=O)c(C#N)c2c1CCCC2,–,–,–,–,–,·,
CC(C)c1ccc(NS(=O)(=O)c2ccc3[nH]cc(C(=O)NC4CCCCC4)c(=O)c3c2)cc1,25.1µM,·,?,?,35.5µM,75.7,Pol kappa inh-2=18.9
COc1ccc(C(=O)COC(=O)c2ccc(Cl)nc2)cc1OC,·,–,–,–,–,·,
CCOc1ccc(Oc2nc(NCC(C)C)nc(NC(C)(C)C)n2)nn1,–,–,–,–,–,·,
O=C(C[n+]1cccc(Br)c1)c1ccc(Br)cc1,·,·,–,?,·,·,
Cc1c(Cl)cnc(NC(=O)COC(=O)CNC(=O)c2ccccc2)c1Cl,·,–,–,–,50.1µM,?,Pol kappa inh-2=?
CCOc1ccccc1OCC(=O)NCc1ccco1,28.2µM,–,?,20µM,79.4µM,?,
CCCOc1cc2c(C#N)c(N3CCCC3)nc(N)c2c(N)n1,·,·,–,?,44.7µM,?,
Cc1ccccc1Nc1nc(N)nc(COC(=O)c2ccccc2)n1,–,–,–,–,–,·,
CC(=O)Nc1ccc(S(=O)(=O)N(C)c2ccc(OCCOc3cccc(C)c3)cc2)cc1,·,12.6µM,?,31.6µM,20µM,?,Pol kappa inh-2=37.7
N=C1S/C(=C\c2ccc(-c3cccc(Cl)c3)o2)C(=O)N1c1nccs1,8.9µM,–,–,?,10µM,?,Pol kappa inh-2=24
COc1cc(/C=C2\C(=O)N(c3cccc(C(=O)O)c3)N=C2C)ccc1OCc1ccccc1,·,·,·,·,32µM,?,
O=C(c1ccc2c3n(nc2c1)-c1ccc(Cl)cc1CO3)N1CCCCC1,–,–,–,–,–,·,
CC(=O)N(/N=C1\Sc2ccccc2C1=O)c1ccc(C)cc1C,–,–,–,–,–,·,
O=[N+]([O-])c1cc([N+](=O)[O-])c2oc(-c3ccccc3)c(Br)c2c1O,28.2µM,·,?,?,25.1µM,·,GALK confirm=53µM;Redox cycling=–;HEK293 tox=–
CCOc1ccc(CCNC(=O)C2CC(C)=CCC2C(=O)O)cc1OCC (stereo not drawn),25.1µM,·,–,?,28.2µM,53.6,
O=C(NC1(O)C(=O)c2ccccc2C1=O)c1c(Cl)cccc1Cl,–,–,–,1.6µM,45µM,?,GALK confirm=24µM;Redox cycling=9.4µM;HEK293 tox=–
O=C(NN1C(=O)/C(=C/c2ccc(O)cc2)SC1=S)c1cccc(O)c1,–,·,–,?,–,·,
CC1=C(C(=O)O)N2C(=O)C(NC(=O)c3ccn(C)n3)C2SC1 (stereo not drawn),?,–,–,–,–,·,
O=C(Nc1cccc(-c2cn3cccnc3n2)c1)c1ccco1,–,–,–,–,–,·,
SMILES,Pol beta inh,TDP1 inh,Pol kappa inh-1,POLI inh,Pol eta inh-1,Pol eta inh-2,others
CCn1c2ccccc2c2nnc(SC3CCOC3=O)nc21 (stereo not drawn),·,·,–,–,·,·,
O=C1CC(c2ccccc2)CC2=C1C1(CCCCC1)N=C(Nc1nc3ccccc3o1)N2 (stereo not drawn),·,–,·,·,·,·,HEK293 tox=–
Cc1ccccc1OCC(=O)Nc1c(C)ccc2nsnc12,–,–,–,–,–,·,
O=C(O)c1ccc(NCc2cccnc2)c([N+](=O)[O-])c1,–,·,–,–,–,·,
CC(NC(=O)c1sc2ncccc2c1-n1cccc1)c1ccccc1 (stereo not drawn),–,–,–,–,–,·,
Cc1cccc(CNC(=O)CCCn2c(=O)c3cccn3c3ccc(F)cc32)c1,–,–,–,–,–,·,
COc1ccc2c(c1)c1c(c(=O)n(Cc3ccccc3)c(=O)n1CC(=O)Nc1ccccc1OC)n2C,–,–,–,–,–,·,
NS(=O)(=O)c1ccc(NC(=O)COC(=O)c2ccc([N+](=O)[O-])s2)cc1,7.08µM,–,–,79.4µM,?,·,GALK confirm=33.5µM;Redox cycling=21.1µM;HEK293 tox=–
COc1cccc(C(=O)Nc2cccc(C(=O)NC3=NN(c4c(Cl)cc(Cl)cc4Cl)C(=O)C3)c2)c1,14µM,–,22µM,?,40µM,76,
Cc1cc(C)n(CC(=O)NC2C(=O)N3C(C(=O)O)=C(CSc4nnc(C)s4)CSC23)n1 (stereo not drawn),?,·,–,–,22.4µM,?,
CCOC(=O)C1(Cc2cccc(F)c2)CCN(C(=O)COC)CC1,–,–,–,–,–,·,GALK confirm=–;Redox cycling=–;HEK293 tox=–
Cc1ccc(C(=O)N2CCN(c3ccccc3)CC2)cc1NC(=O)c1nsc2ccccc12,?,–,–,–,–,·,
CCOC1=C/C(=C/c2c(N)n3nc(-c4ccccc4)sc3nc2=O)C=CC1=O,35µM,–,?,?,28µM,?,
C(=C\c1cccc2ccccc12)/c1nnc(-c2cccs2)o1,–,·,–,–,–,·,
Cc1ccccc1NC(=O)c1ccc(F)c(S(=O)(=O)N(C)Cc2ccccc2)c1,–,–,–,–,–,·,
O=S(=O)(c1ccc2ccccc2c1)N1CCOCC1,–,–,–,–,–,·,
C#Cc1ccc([C@H]2C=C(C(=O)OCC=C)O[C@@H](OCCCCO)C2)cc1,·,·,?,56µM,32µM,67,
